# From PubChem BioAssay
# The list is not random: actives were taken first. Their share in the collection is about 27%.
# CYP2C19 act – activators of human cytochrome P450 2C19; AID 1025; activation factor at 5 µM; 96,000 tested, under 10 active; recombinant CYP2C19, luciferin-H EGE luminescence; active compounds read high; 0 = fully inhibited enzyme, 1 = untreated enzyme;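 active = activation factor of at least 2 at 5 µM in the primary screen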;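 note: 0 = wells with 2.5 mM tranylcypromine and 1 = vehicle-only wells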
# Target sequence (P33261 whole entry, looked up): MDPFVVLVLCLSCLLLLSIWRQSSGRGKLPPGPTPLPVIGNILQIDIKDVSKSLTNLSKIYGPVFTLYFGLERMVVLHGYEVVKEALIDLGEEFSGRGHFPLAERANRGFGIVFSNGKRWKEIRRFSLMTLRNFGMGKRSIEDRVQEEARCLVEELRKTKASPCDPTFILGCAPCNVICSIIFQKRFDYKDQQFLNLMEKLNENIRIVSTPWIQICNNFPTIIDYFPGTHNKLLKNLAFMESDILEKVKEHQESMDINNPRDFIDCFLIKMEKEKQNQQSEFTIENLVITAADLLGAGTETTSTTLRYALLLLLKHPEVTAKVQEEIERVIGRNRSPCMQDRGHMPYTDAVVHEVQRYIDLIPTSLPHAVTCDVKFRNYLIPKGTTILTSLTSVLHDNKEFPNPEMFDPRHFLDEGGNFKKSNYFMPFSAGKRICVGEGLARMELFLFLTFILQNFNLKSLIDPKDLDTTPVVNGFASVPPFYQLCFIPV
# CYP2C9 act – activators of human CYP2C9. activation factor at 5 µM. P11712. recombinant CYP2C9, luciferin-H conversion, luminescence; active compounds read high; factor 1 = untreated enzyme, 0 = blocked. 1.4% of 96,000 active;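 active = activation factor of 2 or more for CYP2C9 at a 5 µM dose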;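 note: 0 = sulfaphenazole-blocked wells and 1 = vehicle-only wells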
# CYP2C9 inh – blocks human cytochrome P450 2C9. 20% of 96,000 active. AID 777. CYP2C9 Supersomes, luciferin-H conversion, luminescence. P11712. inhibition, % at 5 µM;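 active = blocking of liver enzyme CYP2C9 beyond about 50% at 5 µM, limit read from the data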
# sEH activator – activators of human soluble epoxide hydrolase. activation, % at 2 µM. P34913. AID 717. 0.04% of 91,000 active. purified human sEH enzymatic activity, activator screen; in the data active = activation above about 37%
# sEH inh – soluble epoxide hydrolase (human) inhibition; AID 707; recombinant human sEH enzymatic activity assay; inhibition, % at 2 µM; P34913; 0.34% of 91,000 active; in the data active = inhibition above about 80%
# CYP2C19 inh – blocks human cytochrome P450 2C19 | 21% of 96,000 active | AID 778 | P33261 | inhibition, % at 5 µM | CYP2C19 Supersomes, luciferin-H EGE luminescence, 30 min;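 active = CYP2C19 inhibition above a set limit at 5 µM in the primary screen, cut at about 50% in these data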;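 note: plate controls were negative control wells for no effect and 2.5 mM tranylcypromine positive control for full effect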
# * hit, by the source's call; · = not tested or not shown.
SMILES,CYP2C19 act,CYP2C9 act,CYP2C9 inh,sEH activator,sEH inh,CYP2C19 inh
CN(C)C(=O)Cn1c(SCC(=O)N2CCCc3ccccc32)nc2ccccc21,1,1,-0.4,9.6,-11.0,3.4
Cc1cccc(N2CCN(C(=O)c3cc4n(n3)C(C(F)(F)F)CC(c3ccco3)N4)CC2)c1C (stereo unspecified),1,0.1,88.1*,-1.3,4.2,0.6
CCOc1ccc(C2N(c3ccc(OC)cc3)C(=O)C3CCCN32)cc1OC (stereo unspecified),0.8,0.6,37.2,-4.1,2.6,22.5
Cc1ccc(CNC(=O)CSc2nc3ccccc3c(=O)n2CCCO)cc1,0.4,0.1,87.3*,7.3,-9.4,62.3*
Cc1noc(C)c1CN1C(=O)NC2(CCc3ccccc3C2)C1=O (stereo unspecified),·,·,·,-2.2,0.5,·
COC(=O)C(Cc1cnc(Cl)s1)(C(=O)OC)c1ccc(C(F)(F)F)cc1[N+](=O)[O-],0.1,0.5,50.6*,6.2,-6.3,87.0*
Cc1nn(Cc2ccccc2)c(C)c1NC(=O)c1cc(-c2cccs2)on1,0.7,0.4,62.7*,-4.7,5.3,28.2
O=C1c2ccc3c4c(ccc(c24)C(=O)N1Cc1cccnc1)C(=O)N(Cc1cccnc1)C3=O,1.1,1,-4.2,0.1,0.7,-11.7
Cc1csc(SCC(=O)NCc2cccs2)n1,0.6,0.8,16.3,·,·,35.6
CN(Cc1ccccc1)C(=O)CCCn1c(=O)[nH]c2cc(Cl)ccc2c1=O,0.2,1,-0.2,-14.5,15.3,81.9*
CCN1CCc2c(C#N)c(N3CCOCC3)nc(N3CCOCC3)c2C1,1,0.8,17.8,-5.5,4.6,-3.2
O=C(O)Cc1sc(-c2ccccc2)nc1-c1ccccc1,1.1,0.6,41.7,2.1,-0.3,-7.3
COc1cccc(NC(=O)N(Cc2ccco2)C(C)c2cccs2)c1 (stereo unspecified),0.6,0.7,33.4,0.2,1.3,39.2
O=C(CSc1nncs1)Nc1ccc2c(c1)OCCO2,1.1,1.1,-5.6,9.7,-8.2,-5.0
COc1ccccc1C(=O)NC(C)C(c1cccs1)N1CCN(C)CC1 (stereo unspecified),·,·,·,-1.5,2.6,·
O=C1c2ccccc2C(=O)N1Cc1nc2ccccc2c(=O)n1CCCn1ccnc1,0.1,0.1,91.7*,-6.5,7.6,87.5*
Cc1cccc(NC(=O)CSc2nc(COc3ccccc3)nc3ccccc23)c1C,0.6,0.1,90.5*,-18.1,16.4,38.7
CCn1c(SCC(=O)Nc2ccc3c(c2)c2ccccc2n3CC)nnc1-c1cnccn1,0.5,1.4,-44.4,·,·,53.1*
Cn1c(=O)c(=O)n(C)c2cc(S(=O)(=O)Nc3ccc(OC(F)(F)F)cc3)ccc21,0.2,0.1,91.4*,-0.1,-0.3,82.3*
O=S(=O)(Nc1ccc(Cc2ccncc2)cc1)c1cccs1,0,0,99.2*,2.6,-0.2,99.7*
COc1ccc(-c2nn(-c3ccccc3)cc2C(=O)n2nnc3ccccc32)cc1,0.9,1.2,-21.6,8.0,-5.6,7.5
CCCCn1c(SCC(=O)Nc2cc(C)on2)nc2ccccc2c1=O,0.8,0.9,9.7,-2.4,0.4,18.1
COCCn1c(-c2ccc(Cl)cc2)cnc1SCC(=O)NCc1cccs1,0.1,0.1,85.8*,2.9,-2.7,92.0*
O=C1COc2ccc(C(=O)COC(=O)CCc3ccc(S(=O)(=O)N4CCOCC4)cc3)cc2N1,1,0.8,19.6,6.1,-6.0,-4.9
c1ccc(-c2ccccc2-c2nc(-c3cccnc3)no2)cc1,0.3,0,95.9*,-5.5,3.8,72.9*
SMILES,CYP2C19 act,CYP2C9 act,CYP2C9 inh,sEH activator,sEH inh,CYP2C19 inh
Cc1ccccc1-n1c(=O)c2ccccc2n2nnnc12,0.4,1.1,-8.2,-4.8,7.2,57.7*
Cn1c(SCc2cnc(-c3ccccc3)s2)nnc1C1COc2ccccc2O1 (stereo unspecified),0.1,0.5,48.6,-18.6,18.2,90.2*
O=C(COc1ccc(Br)cc1Br)NC(=S)N1CCCc2ccccc21,1.1,0.2,76.8*,-4.0,5.2,-8.7
Cc1ccc(S(=O)(=O)Nc2nc3ccccc3s2)cc1,0.9,0.6,43.7,1.6,-4.6,7.1
CN(C)S(=O)(=O)c1ccc(C(=O)OCn2nnc3ccccc3c2=O)cc1,1,0.4,59.0*,14.9,-16.8,4.7
COc1ccc(OC)c(NC(=O)CCNS(=O)(=O)c2cccs2)c1,·,·,·,2.0,0.4,·
Cc1ccc(C)c(-n2c(C)cc(/C=N/NC(=O)c3c(C)nc4cc(C)ccn34)c2C)c1,·,·,·,9.4,-5.9,·
CCOC(=O)c1cc2c(=O)[nH]ccc2nc1C,1.1,1.1,-7.6,6.8,-7.3,-10.6
Cc1c(NC(=O)c2ccc3ncccc3c2)c(=O)n(-c2ccccc2)n1C,1,0.9,9.5,6.2,-2.5,1.7
CCC(COC(=O)Nc1cccc(C)c1C)NC(=O)OCC(C)C (stereo unspecified),0,0.5,49.5,-4.8,4.2,95.8*
O=C(C1CCC1)N1CCc2cc(S(=O)(=O)NCc3ccco3)ccc21,0.7,0.5,48.1,17.9,-14.9,27.3
Cc1ccccc1NC(=O)/C=C/c1cccc(C(F)(F)F)c1,0.9,2.2*,-121.8,-9.9,11.7,5.0
COc1ccc(C(C)=O)cc1CSc1nnc(-c2ccc(Cl)cc2)n1-c1ccccc1,0.5,0.5,45.1,-8.7,8.4,50.3*
Cc1ccc(S(=O)(=O)NC(=O)N2CCC(C)CC2)cc1,0.9,0.9,10.0,3.2,-3.7,6.4
N#Cc1nc(COc2ccc(Br)cc2)oc1NCCCn1ccnc1,0,0,99.5*,8.9,-11.3,99.9*
Cc1c(NS(=O)(=O)c2ccc(Br)s2)c(=O)n(-c2ccccc2)n1C,0.5,0.5,54.2*,18.9,-21.2,46.6
COc1cc(C(=O)N2CCC(NC(=O)C(Cc3ccccc3)NC(C)=O)CC2)cc(OC)c1OC (stereo unspecified),1,1.2,-16.1,4.3,-4.9,0.3
COc1ccc(NC2CC(=O)N(CCc3ccccc3)C2=O)cc1 (stereo unspecified),·,·,·,-13.9,17.5,·
COc1ccc(C(=O)Nc2nc3ccc(S(C)(=O)=O)cc3s2)cc1,·,·,·,1.0,0.2,·
Cn1nc(-c2ccccc2)c(-c2nc(-c3cccc(Cl)c3)no2)c1Cl,0.8,0.4,60.5*,0.7,-2.7,19.7
Cc1cc(C)nc(N2CCCC(C(=O)NCc3cccc(C(F)(F)F)c3)C2)n1 (stereo unspecified),0.8,2.1*,-108.0,-73.6,73.7,22.4
CNc1c([N+](=O)[O-])cnn1-c1ccc(Cl)cc1,0.6,0.8,16.9,-16.1,18.2,42.2
CCN(CC)c1ncnc2ccc(Br)cc12,0.7,0.8,16.8,8.3,-6.3,26.2
CCN1c2ccccc2-c2nc3ccccc3n2C1c1ccccn1 (stereo unspecified),0.9,0.7,34.1,11.7,-11.6,10.3
S=C(c1ccc2c(c1)OCO2)N1CCCCCC1,0,0.5,54.6*,-9.9,10.0,99.2*
CCCc1nc(SCC(=O)Nc2cc(C)on2)c2ccccc2n1,0.9,0.7,32.0,-21.5,21.3,10.4
